Data reported in PubChem BioAssay (NCATS).
Values joined by “and” are separate entries in the source; they are usually repeats but may differ in a detail not shown here. Equal entries are not always repeated. Inconclusive results are not listed. Active and inactive are the calls of the source. Unless noted, calls follow the shape of the dose curve; as a rule, active = well fitted curve in the direction sought with a large enough effect; inconclusive = small, poorly fitted or top-dose-only effect, or another doubt; inactive = no such curve, though single readings can be large; an effect the other way counts as inactive or inconclusive.

Experiments:
[1] = qHTS assay for small molecule activators of the p53 signaling pathway (AID 651743; active = well fitted activation curve with a large enough effect in the signal ratio, not every such curve was filed as active; the % refers to the signal ratio; also: series mostly up to about 92 µM; % of control where 0% means no effect); details: HCT-116 p53RE-bla, beta-lactamase FRET ratio, 16 h; activation: hits give high values
In short: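 p53RE-bla HCT-116 cells carrying a beta-lactamase reporter under p53 response elements were exposed to compounds for 16 hours at 37 C. Reporter activity read as fluorescence after 2 hours at room temperature with LiveBLAzer B/G FRET substrate.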

[2] = target: Tumor necrosis factor (Homo sapiens) (UniProt P01375); experiment: qHTS assay to identify small molecules that stimulate Tumor Necrosis Factor-alpha (TNF-alpha) secretion (AID 651757; active = well fitted curve in the direction sought with a large enough effect in the signal ratio; the % refers to the signal ratio; also: 0% is about no effect)
Tumor necrosis factor (Homo sapiens), sequence (P01375 whole entry, looked up): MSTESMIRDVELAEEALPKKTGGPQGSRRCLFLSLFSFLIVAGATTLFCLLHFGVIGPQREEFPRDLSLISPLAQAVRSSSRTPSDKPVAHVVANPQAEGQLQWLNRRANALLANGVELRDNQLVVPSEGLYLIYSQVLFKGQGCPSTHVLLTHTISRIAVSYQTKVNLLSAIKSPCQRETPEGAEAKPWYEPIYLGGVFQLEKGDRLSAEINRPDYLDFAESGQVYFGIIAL
In short: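 THP-1 cells (3000/well) exposed to compounds 17 hrs at 37 C. Secreted TNF-alpha detected by HTRF with cryptate- and XL665-labeled anti-TNF-alpha antibodies after 3 hr at room temperature.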

[3] = qHTS assay for environmental chemicals that activate the Aryl hydrocarbon Receptor (AhR) signaling pathway (AID 651777); details: 1A2-DRE human hepatoma cells, luciferase, 24 h; activation: hits give high values; also: % of control where 0% means no effect; nearly all actives have a fitted effect of over 15% in size
In short: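 Concentration–response screening used 1,200 1A2-DRE cells per well, 24 hr compound exposure (37 C, 5% CO2), and One-Glo luminescence as the AhR-driven CYP1A2 reporter signal.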

[4] = target: Peroxisome proliferator-activated receptor alpha (Homo sapiens) (UniProt Q07869); experiment: qHTS assay for small molecule agonists of the peroxisome proliferator-activated receptor alpha (PPARalpha) signaling pathway (AID 651778); details: PathHunter PPARalpha complementation, chemiluminescence, 6 h; max response: hits give high values; also: % of control where 0% means no effect
Peroxisome proliferator-activated receptor alpha (Homo sapiens), sequence (Q07869 whole entry, looked up, the tested form may be a part): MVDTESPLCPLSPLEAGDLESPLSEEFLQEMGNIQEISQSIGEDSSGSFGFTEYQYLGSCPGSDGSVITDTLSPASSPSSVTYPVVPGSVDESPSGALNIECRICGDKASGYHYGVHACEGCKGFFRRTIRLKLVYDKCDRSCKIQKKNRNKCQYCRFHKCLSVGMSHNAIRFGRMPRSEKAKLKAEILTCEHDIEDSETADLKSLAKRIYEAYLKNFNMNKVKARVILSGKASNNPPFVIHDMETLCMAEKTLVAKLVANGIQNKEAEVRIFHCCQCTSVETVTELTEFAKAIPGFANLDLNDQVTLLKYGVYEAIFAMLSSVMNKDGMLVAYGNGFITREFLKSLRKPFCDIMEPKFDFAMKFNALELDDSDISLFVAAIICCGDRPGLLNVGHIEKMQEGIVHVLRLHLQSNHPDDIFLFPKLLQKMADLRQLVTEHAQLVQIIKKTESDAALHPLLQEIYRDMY
In short: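 Enzyme-fragment complementation assay in which ligand-bound PPARalpha translocates and forms an active enzyme that generates chemiluminescence. Cells were plated overnight, exposed to compound for 6 hr at 37 C, and then given detection reagent for 60 min at room temperature.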

[5] = target: Nuclear receptor ROR-gamma (Homo sapiens) (UniProt P51449); experiment: qHTS assay for small molecule antagonists of the retinoid-related orphan receptor gamma (ROR-gamma) signaling pathway (AID 651802);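 also: luciferase reporter luminescence driven by ROR response element; series mostly up to about 92 µM; % is scaled to controls: 0 for no effect and ±100 for the full control effect; nearly all actives have a fitted effect of over 60% in size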
Nuclear receptor ROR-gamma (Homo sapiens), sequence (P51449 whole entry, looked up): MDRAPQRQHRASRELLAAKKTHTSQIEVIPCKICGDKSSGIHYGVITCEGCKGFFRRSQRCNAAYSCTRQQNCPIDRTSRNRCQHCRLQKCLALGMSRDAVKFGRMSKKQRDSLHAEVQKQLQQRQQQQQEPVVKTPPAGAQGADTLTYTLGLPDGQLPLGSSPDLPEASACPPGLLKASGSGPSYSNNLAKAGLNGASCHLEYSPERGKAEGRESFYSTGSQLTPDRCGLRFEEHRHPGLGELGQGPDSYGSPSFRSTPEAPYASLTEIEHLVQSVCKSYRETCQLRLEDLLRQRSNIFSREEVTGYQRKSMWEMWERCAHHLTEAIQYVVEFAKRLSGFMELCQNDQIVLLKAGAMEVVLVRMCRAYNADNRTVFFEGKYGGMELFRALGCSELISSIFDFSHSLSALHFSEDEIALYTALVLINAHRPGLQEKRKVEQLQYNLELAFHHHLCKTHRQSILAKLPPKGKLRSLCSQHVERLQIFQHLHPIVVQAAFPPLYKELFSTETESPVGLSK
In short: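 CHO cells with TET-inducible ROR-gamma and RORE-luciferase reporter, dosed then doxycycline-induced. After 16 h at 37C, One-Glo luminescence read; decreased signal indicates antagonism.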

[6] = qHTS assay for small molecule agonists of the antioxidant response element (ARE) signaling pathway measured by Nrf2-dependant transcriptional activity - cell viability counter screen (AID 720653; active = well fitted curve in the direction sought with a large enough effect in the repeat runs; an effect the other way counts as inactive or inconclusive; also: % is scaled to controls: 0 for no effect and ±100 for the full control effect); details: ARE-bla HepG2 viability, CellTiter-Glo ATP luminescence, 16 h; max response: hits give low values
In short: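 ARE-bla HepG2 cells treated with compounds for 16 h at 37C; this counter screen measures viability as intracellular ATP by CellTiter-Glo luminescence after 30 min at room temperature.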

[7] = qHTS assay for small molecule activators of the nuclear factor-kappa B (NF-kB) signaling pathway (AID 651749; active = well fitted activation curve with a large enough effect in the signal ratio; the % refers to the signal ratio; also: series mostly up to about 77 µM; % of control where 0% means no effect); details: NF-kB-bla ME-180 cells, beta-lactamase FRET ratio, 16 h; hits give high values
In short: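 NF-kB-bla ME-180 cells carrying a beta-lactamase reporter under an NF-kB response element, 2,000 cells/well, exposed to compound for 16 hr at 37C; FRET-based beta-lactamase fluorescence read-out of pathway activation.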

[8] = qHTS assay for small molecule agonists of the antioxidant response element (ARE) signaling pathway measured by Nrf2-dependant transcriptional activity (AID 720636; active = well fitted curve in the direction sought with a large enough effect in the repeat runs; an effect the other way counts as inactive or inconclusive;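 also: HepG2 cells with an ARE-driven luciferase reporter; % of control where 0% means no effect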)
In short: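 Attachment 6 hr at 37 C, then compound versus DMSO vehicle for 16 hr in ARE-luc HepG2 cells (1% dialyzed FBS); luminescence recorded 30 min after ONE-Glo addition at room temperature.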

[9] = qHTS assay for small molecule antagonists of the retinoid-related orphan receptor gamma (ROR-gamma) signaling pathway - cell viability counter screen (AID 720652; active = well fitted curve in the direction sought with a large enough effect in the repeat runs; an effect the other way counts as inactive or inconclusive;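 also: series mostly up to about 92 µM; compound exposure lasted 16 hr before ATP read; % is scaled to controls: 0 for no effect and ±100 for the full control effect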)
In short: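 CHO cells carrying TET-inducible ROR and RORE-luciferase reporter, plated 5 hr, then dosed with compound plus doxycycline. After 16 hr at 37 C, viability read as intracellular ATP by CellTiter-Glo luminescence.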

[10] = qHTS assay for small molecule agonists of the antioxidant response element (ARE) signaling pathway (AID 651741; active = well fitted activation curve with a large enough effect in the signal ratio; the % refers to the signal ratio; also: % of control where 0% means no effect)
In short: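 CellSensor ARE-bla HepG2 cells (2,000/well) carrying ARE-driven beta-lactamase, exposed 16 h at 37 C. LiveBLAzer B/G FRET substrate added for 2 h at room temperature; fluorescence intensity read.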

[11] = qHTS assay for small molecule disruptors of the mitochondrial membrane potential - 1 hr assay (AID 651754; calls by dose curve; also: % is scaled to controls: 0 for no effect and ±100 for the full control effect; nearly all actives have a fitted effect of over 35% in size)
In short: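 HepG2 cells, attached overnight, were exposed to compound for 1 hr at 37C, then stained 30 min with a potentiometric dye. Ratio of red aggregate (590nm) to green monomer (535nm) fluorescence reports membrane potential; collapse shifts signal toward green.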

[12] = qHTS assay for small molecule disruptors of the mitochondrial membrane potential - 5 hr assay (AID 651755; calls by dose curve; also: % is scaled to controls: 0 for no effect and ±100 for the full control effect; nearly all actives have a fitted effect of over 40% in size)
In short: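 HepG2 cells (2,000/well), attached overnight, exposed to compound 5 hr at 37C, then Mito-MPS dye 30 min. Fluorescence read for monomers (490/535 nm) and aggregates (540/590 nm).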

[13] = target: Arylsulfatase A (Homo sapiens) (UniProt P15289); experiment: qHTS screen for enhancers of Arylsulfatase A (ASA1): LOPAC Validation Assay (AID 720538); details: outcome: dose series up to 57.5 µM
Arylsulfatase A (Homo sapiens), sequence (P15289 whole entry, looked up): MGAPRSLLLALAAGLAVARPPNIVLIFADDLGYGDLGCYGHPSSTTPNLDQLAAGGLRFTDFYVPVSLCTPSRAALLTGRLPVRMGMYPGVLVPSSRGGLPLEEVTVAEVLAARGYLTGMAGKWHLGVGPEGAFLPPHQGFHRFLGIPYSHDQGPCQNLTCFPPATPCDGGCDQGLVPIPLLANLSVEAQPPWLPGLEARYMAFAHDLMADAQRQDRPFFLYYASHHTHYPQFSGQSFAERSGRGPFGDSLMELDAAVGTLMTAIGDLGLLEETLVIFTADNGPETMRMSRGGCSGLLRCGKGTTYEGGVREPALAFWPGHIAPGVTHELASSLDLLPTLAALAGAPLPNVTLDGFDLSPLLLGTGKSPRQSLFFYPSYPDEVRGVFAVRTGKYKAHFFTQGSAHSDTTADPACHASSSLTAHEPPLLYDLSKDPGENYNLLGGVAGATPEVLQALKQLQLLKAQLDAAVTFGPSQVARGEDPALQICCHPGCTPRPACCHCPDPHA
In short: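 MLD patient fibroblasts (SV40, ASA-I179S), 1536-well; adhere 6 hrs; cpd 48h, 37 degree C, 5% CO2; pNCS 0.5mM final in lysis buffer, 14h RT; stop 1N NaOH final; fluor. Ex525/Em598.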

[14] = qHTS for compounds that reverse cellular toxicity of Amyloid beta (A-beta) peptide in yeast: LOPAC Validation Assay (AID 720559);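 also: plate controls were DMSO for no effect and equimolar ferric chloride plus clioquinol rescue for full effect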
In short: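 Medium dispensed, compounds pinned, A-beta yeast suspension added; plates held at 30 C for 48 hr; absorbance measured at 600 nm to gauge growth; values scaled between DMSO and FeCl3/clioquinol (equimolar) controls.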

[15] = qHTS for Activators of Parkin Expression: LOPAC Validation Assay (NLuc Reporter) (AID 720572)
In short: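 Neuronal cells with a Parkin promoter-driven FLuc/NLuc coincidence reporter were treated 24 h at 37 C in 7-point dose response (LOPAC). NLuc luminescence read after FLuc; signals normalized to DMSO and positive control (100%).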

[16] = qHTS for Activators of Parkin Expression: LOPAC Validation Assay (FLuc Reporter) (AID 720573)
In short: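 Cells seeded, 24 h; compounds pinned, 7-pt dose response; 24 h at 37 C/5% CO2; volume reduced; FLuc reagent 10 min RT; luminescence read. Normalization: DMSO = 0, positive control = 100%.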

[17] = target: T1, Hexokinase-4 (Homo sapiens) + Glucokinase regulatory protein (Homo sapiens) (UniProt P35557+Q14397); experiment: qHTS assay for inhibitors of recombinant human GCK-GKRP interaction: Diaphorase-coupled assay (AID 743205)
T1 sequence (P35557 whole entry, looked up): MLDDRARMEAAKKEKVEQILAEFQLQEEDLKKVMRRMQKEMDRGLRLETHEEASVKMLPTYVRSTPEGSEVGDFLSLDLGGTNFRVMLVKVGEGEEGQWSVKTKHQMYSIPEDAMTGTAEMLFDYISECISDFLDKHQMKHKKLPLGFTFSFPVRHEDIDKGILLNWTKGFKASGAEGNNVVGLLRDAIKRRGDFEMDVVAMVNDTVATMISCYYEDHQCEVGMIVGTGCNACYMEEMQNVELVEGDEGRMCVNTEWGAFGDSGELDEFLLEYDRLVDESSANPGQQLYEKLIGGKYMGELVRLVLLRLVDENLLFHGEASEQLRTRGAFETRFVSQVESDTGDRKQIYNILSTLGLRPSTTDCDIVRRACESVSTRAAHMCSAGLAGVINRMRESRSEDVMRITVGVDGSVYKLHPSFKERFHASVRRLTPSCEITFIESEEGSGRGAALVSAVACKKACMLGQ
T1 sequence (Q14397 whole entry, looked up): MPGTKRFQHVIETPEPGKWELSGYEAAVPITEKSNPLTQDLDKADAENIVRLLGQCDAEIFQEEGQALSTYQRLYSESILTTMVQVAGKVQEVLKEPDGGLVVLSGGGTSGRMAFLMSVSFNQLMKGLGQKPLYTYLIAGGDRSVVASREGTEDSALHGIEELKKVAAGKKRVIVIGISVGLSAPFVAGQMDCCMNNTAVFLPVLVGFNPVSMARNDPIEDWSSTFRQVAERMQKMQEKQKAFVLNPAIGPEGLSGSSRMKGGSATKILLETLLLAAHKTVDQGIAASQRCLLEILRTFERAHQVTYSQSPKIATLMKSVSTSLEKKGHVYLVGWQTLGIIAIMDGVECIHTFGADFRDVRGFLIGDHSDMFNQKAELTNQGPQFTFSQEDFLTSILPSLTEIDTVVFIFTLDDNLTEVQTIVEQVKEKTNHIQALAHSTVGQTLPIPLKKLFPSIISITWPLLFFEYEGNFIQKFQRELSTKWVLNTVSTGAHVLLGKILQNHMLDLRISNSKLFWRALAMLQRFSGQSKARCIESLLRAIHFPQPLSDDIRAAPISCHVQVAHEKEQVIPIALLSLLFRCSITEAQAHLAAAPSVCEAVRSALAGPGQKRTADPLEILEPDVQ
In short: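 25 mM Hepes pH 7.6, 5 mM glucose, 0.4 mM ATP, 4 U/ml G6PDH; 10 nM each GST-GCK/FLAG-GKRP. Kinetic fluorescence read, 1/min × 30 min. Normalized: DMSO ± enzyme = max/min.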

[18] = target: T1, Hexokinase-4 (Homo sapiens) + Glucokinase regulatory protein (Homo sapiens); experiment: qHTS assay for inhibitors of recombinant human GCK-GKRP interaction: ADP-Glo assay (AID 743206);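 also: plate controls were DMSO plus enzyme for no effect and no enzyme for full effect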
In short: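 GST-GCK and FLAG-GKRP (15 nM each in the dispensed mix, with 2 uM S6P) react with 0.4 mM ATP and 5 mM glucose (final) in Hepes pH 7.6 for 60 min at room temperature. ADP is measured by ADP-Glo luminescence.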

[19] = target: Tyrosine-protein kinase Yes (Homo sapiens) (UniProt P07947); experiment: qHTS for small molecule inhibitors of Yes1 kinase: Primary Screen (AID 686947); also: nearly all actives have a fitted effect of over 60% in size; also: potency is read from the fitted curve at half-maximal effect
Tyrosine-protein kinase Yes (Homo sapiens), sequence (P07947 whole entry, looked up): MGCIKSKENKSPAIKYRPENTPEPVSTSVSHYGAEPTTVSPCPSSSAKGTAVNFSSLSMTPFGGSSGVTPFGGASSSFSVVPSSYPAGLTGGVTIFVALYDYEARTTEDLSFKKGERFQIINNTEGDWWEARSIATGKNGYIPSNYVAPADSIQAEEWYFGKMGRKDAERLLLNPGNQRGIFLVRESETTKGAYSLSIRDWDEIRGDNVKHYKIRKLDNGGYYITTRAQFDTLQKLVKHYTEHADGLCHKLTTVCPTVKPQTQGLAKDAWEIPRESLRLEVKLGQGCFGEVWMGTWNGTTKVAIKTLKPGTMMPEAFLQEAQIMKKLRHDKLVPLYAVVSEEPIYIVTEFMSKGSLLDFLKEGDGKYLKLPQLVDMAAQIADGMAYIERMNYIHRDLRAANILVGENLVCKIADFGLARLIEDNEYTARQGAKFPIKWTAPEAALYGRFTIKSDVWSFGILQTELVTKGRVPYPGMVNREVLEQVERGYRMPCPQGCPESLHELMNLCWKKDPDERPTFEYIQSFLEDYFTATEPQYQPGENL
In short: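 Yes1 (4 nM) preincubated 20 min with compound, then 60 min room-temperature reaction with 0.1 mM ATP and 0.3 mg/mL poly(E4Y) in pH 7.5 Tris, 10 mM MgCl2. ADP measured by ADP-Glo luminescence, normalised to enzyme/no-enzyme controls.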

[20] = qHTS for small molecule inhibitors of Yes1 kinase: Counter Assay (AID 686950);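 also: no kinase present so only ADP-Glo detection of a fixed ADP amount is tested; luminescence from ADP-Glo reporting ADP in a fixed ATP and ADP mixture; series mostly up to about 77 µM; 0% = DMSO wells with ATP plus ADP and -100% = ATP-only wells without ADP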
In short: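 Enzyme-free detection counter-screen: compounds preincubated 20 min in buffer, then 0.08 mM ATP plus 0.02 mM ADP added for 60 min at room temperature; ADP-Glo luminescence. Buffer 50 mM Tris pH 7.5, 10 mM MgCl2, 150 mM NaCl; normalized to ATP+ADP and ATP-only controls.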

CCCCCCCCc1ccc(O)cc1
inactive: activation [1] 0.0262% and -2.23% | outcome [2] | activation [3] 1.65% and 1.55% | max response [4] 18.3% and 5.8% | Potency [5] | max response [6] -0.124% and 0.446%

Nc1ccc([N+](=O)[O-])cc1
inactive: activation [1] 0.0042% | activation [7] -0.186% | outcome [2] | max response [4] -2.66% | Potency [5] | Potency [8] | Potency [9] | max response [6] -0.336%

C=CCC1=C(C)C(OC(=O)C2C(C=C(C)C)C2(C)C)CC1=O (centres undefined)
inactive: activation [1] 1.22% | activation [7] 0.983% and 2.07% | activation [3] 0.269% and 0.976% | Potency [8] | max response [6] 6.17% and -10.4%

O=[N+]([O-])/N=C1\NCCN1Cc1ccc(Cl)nc1
inactive: Potency [10] | Potency [8] | max response [6] 8.85%

O=[N+]([O-])c1c(Cl)c(Cl)cc(Cl)c1Cl
inactive: activation [1] -1.29% | activation [7] -0.885% | Potency [11] | Potency [12] | outcome [2] | activation [3] 4.33% | Potency [5] | Potency [8] | Potency [9] | max response [6] 0.0593%

Clc1cnc(Oc2ccc(Oc3ncc(Cl)cc3Cl)cc2)c(Cl)c1
inactive: activation [1] -0.174% | activation [7] 0.531% | activation [3] 0.838% | outcome [13] | outcome [14] | outcome [15] | outcome [16] | Potency [8] | max response [6] -6.15% | outcome [17] | outcome [18]

CC(C)[C@]12O[C@H]1[C@@H]1O[C@]13[C@]1(O[C@H]1C[C@H]1C4=C(CC[C@@]13C)C(=O)OC4)[C@@H]2O
inactive: Potency [19] | outcome [20]

O=C(O)C(Cl)Cl
inactive: Potency [10] | outcome [2] | activation [3] 3.85% and 0.254% | Potency [5] | Potency [8] | max response [6] -10.5% and 2.18%

NC1CC1c1ccccc1 (centres undefined)
inactive: outcome [13] | outcome [14] | outcome [15] | outcome [16] | outcome [17] | outcome [18]

NCCc1c[nH]c2ccc(O)cc12
inactive: outcome [13] inactive; inhibitor; fitted 4.2562 uM | outcome [14] | outcome [15] | outcome [16] | outcome [17] | outcome [18]

CC(=O)Nc1ccc(OC[C@](C)(O)C(=O)Nc2ccc([N+](=O)[O-])c(C(F)(F)F)c2)cc1
inactive: Potency [19] | outcome [20]

CCCN(CCC)C1CCc2ccc(O)cc2C1 (centres undefined)
inactive: outcome [13] inactive; inhibitor; fitted 0.0338 uM | outcome [14] | outcome [15] | outcome [16] | outcome [17] | outcome [18]

CC(C)Oc1cccnc1N(C)C1CCN(Cc2ccccc2)CC1
inactive: outcome [13] | outcome [14] | outcome [15] | outcome [16] | outcome [17] | outcome [18]

Cc1c(C(=O)Nc2cccc(C(F)(F)F)c2)cc(-c2ccccc2)n1CCCN1CCOCC1
inactive: Potency [19] | outcome [20]

O=C(Oc1ccc([N+](=O)[O-])cc1)N1CCC(C(O)(c2ccc3c(c2)OCO3)c2ccc3c(c2)OCO3)CC1
active: Potency [19] 2440 nM
inactive: outcome [20]

Cn1cnc(CCN)c1
inactive: outcome [13] | outcome [14] | outcome [15] | outcome [16] | outcome [17] | outcome [18]

COc1ccc2c(c[n+](C)c3c4cc5c(cc4ccc23)OCO5)c1OC
inactive: Potency [19] | outcome [20] | outcome [13] | outcome [14] | outcome [15] | outcome [16] | outcome [17] | outcome [18]

C=CCN1CC[C@]23CCCCC2[C@H]1Cc1ccc(O)cc13 (some centres undefined)
inactive: outcome [13] inactive; inhibitor; fitted 0.0301 uM | outcome [14] | outcome [15] | outcome [16] | outcome [17] | outcome [18]

CNCCc1c[nH]c2ccc(O)cc12
inactive: outcome [13] | outcome [14] | outcome [15] | outcome [16] | outcome [17] | outcome [18]

O=C1CCCN1CC#CCN1CCCC1
inactive: outcome [13] | outcome [14] | outcome [15] | outcome [16] | outcome [17] | outcome [18]

C[N+]1(C)C2CCC1CC(OC(=O)C(CO)c1ccccc1)C2 (centres undefined)
inactive: outcome [13] | outcome [14] | outcome [15] | outcome [16] | outcome [17] | outcome [18]
